# Screening results as filed in PubChem.
# FUS suppressor = qHTS for Suppressors of FUS Proteinopathy: Primary screen using FUS-linked yeast assay; AID 1347120, 2019; Potency, µM (top dose mostly 76.6 µM), usual class: activators; S. cerevisiae FUS-expressing, growth rescue, OD600, 24 h; actives 0.24% (n = 390,000);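 further: potency means the concentration at half of the fitted maximal effect; plate controls were DMSO vehicle for no effect and reference control for full effect; nearly all actives have a fitted effect of over 55% in size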
#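 Yeast FUS proteinopathy model; galactose-induced FUS (2%), starting OD 0.005. Cpds in dilution series, 24hr, 30C, 99% humidity. Abs 600 nm growth. Pos ctrl CP55940 (top 92uM final); neg ctrl DMSO.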
# Abeta rescue = qHTS for compounds that reverse cellular toxicity of Amyloid beta (A-beta) peptide in yeast: Primary Screen; yeast expressing A-beta42, growth rescue, OD600, 48 h; response scale: 0% DMSO, 100% iron-clioquinol control; Potency, µM (top dose mostly 46.1 µM), most hits filed as activators; actives 0.063% (n = 410,000); AID 1347071, 2019; further: potency means the concentration at half of the fitted maximal effect; nearly all actives have a fitted effect of over 55% in size
#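 Yeast A-beta toxicity model in growth medium with pinned compounds, 48 h at 30 C; growth read as absorbance at 600 nm. Normalized to FeCl3/clioquinol equimolar mix (positive) and DMSO (negative).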
# Akt phos inh = HTS Assay for Inhibitors of Akt Phophorylation: Primary Screen; Neuro2A IGF-stimulated pAkt S473 HTRF, 20 min; stronger effect = lower value; activity change, % for hits at 50 µM; actives 0.32% (n = 360,000); AID 651550, 2012; in the data active means activity change below about -80%; inconclusive means mostly about -51% to -80%; further: on the % scale 0 is the no-effect control and ±100 the full control effect
#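 Neuro2A cells (4,500/well, DMEM with 0.5% FBS) were treated with compound at a single 50 µM final concentration, stimulated with 6 nM IGF for 20 min at 37 °C, and lysed. Phospho-Akt Ser473 was read by HTRF as 665/615 ratio ×10^4.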
# aSyn rescue = qHTS of alpha-syn Inhibitors; Potency, µM (doses to about 46.1 µM), without a hit: at the top dose growth rescue (activation), hits mostly activators; Yeast expressing alpha-synuclein, growth rescue, BacTiter-Glo, 24 h; actives 0.14% (n = 370,000); further: potency means the concentration at half of the fitted maximal effect; % of control where 0% means no effect; nearly all actives have a fitted effect of over 65% in size
#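 Screening used galactose-induced yeast with toxic alpha-synuclein levels, exposed to compound for 24 hr at 30 deg C. Cell growth, read with BacTiter-Glo luminescence, gave the measured signal.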
# TDP43 rescue = qHTS of TDP-43 Inhibitors | TDP-43 expressing yeast growth rescue, BacTiter-Glo, 24 h | Potency, µM (series often up to 46.1 µM), for the others: top-dose growth rescue (activation), actives largely listed as activators | actives 1.8% (n = 410,000) | AID 652104, 2013; further: potency means the concentration at half of the fitted maximal effect; % of control where 0% means no effect; nearly all actives have a fitted effect of over 50% in size
#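 In this qHTS, compounds that restore growth of yeast expressing TDP-43 appear as activators. Cells (OD600=0.02, galactose medium, raffinose-pregrown) are incubated with compound 24 hr at 30 deg C and growth is quantified by BacTiter-Glo.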
# Starred values were filed as active, the others as inactive; i = inactive; ? = inconclusive; · = no result shown; [ ] = another dose, or the depositor's remark. Only some compounds are listed: those with a hit (about 2.3% of all), similar ones and a draw of the others. Unless noted, the call rests on the fitted dose curve; in most records, active means well fitted curve in the direction sought with a large enough effect; inconclusive means small, poorly fitted or top-dose-only effect, or another doubt; inactive means no such curve, though single readings can be large; an effect the other way counts as inactive or inconclusive.
SMILES,FUS suppressor,Abeta rescue,Akt phos inh,aSyn rescue,TDP43 rescue
Cc1c2cnn(CC(=O)N3CCN(c4ccc(F)cc4)CC3)c(=O)c2c(C)n1Cc1ccccc1F,i,i,·,·,2%
O=C(NC(=S)Nc1ncc(Br)cc1Br)c1cncc(Br)c1,i,i,i,-7%,1%
CN(C)C(=O)c1cccc(-c2cnc3c(NC=O)cc(-c4cccc(C(F)(F)F)c4)cn23)c1,28µM*,i,i,-2%,0%
O=C1CC(c2nc3ccccc3n2CCCOc2ccccc2)CN1c1ccc(F)cc1 (configuration not stated),i,i,·,·,10%
COc1cc(OC)c(NC(=O)CSC2=Nc3ccccc3N=C(c3ccc(F)cc3)C2)cc1Cl,i,i,·,·,20%
CSc1nc2ccc(NS(=O)(=O)c3ccc([N+](=O)[O-])cc3)cc2s1,i,i,i,-1%,?
COc1ccc(CN(C)C(=O)CNC(=O)c2ccc3ccccc3c2)c(OC)c1,i,i,i,0%,22%
N#Cc1ccc(S(=O)(=O)N2CCC(Oc3cccc(C(F)(F)F)c3)CC2)cc1,i,i,·,·,7%
CCc1ccc2nc(N3CCN(C(=O)c4ccco4)CC3)sc2c1,?,i,·,·,14µM*
COc1cc(/C=C/c2nc3cc(Cl)ccc3c(=O)n2-c2ccc(C)cc2C)cc(OC)c1OC,i,i,·,·,16%
COC(=O)c1cccc(Nc2nc(-c3cccnc3)nc3ccccc23)c1,i,i,i,6%,10%
O=C(O)CCc1nc(-c2ccc(Cl)cc2)no1,·,i,i,12%,14µM*
C(=NN=C1c2ccccc2-c2ccccc21)c1c[nH]c2ccccc12,·,i,i,21%,13µM*
O=c1c2[nH]c3ccccc3c2nc(SCc2cccc(F)c2)n1-c1ccccc1,i,i,·,·,-5%
C[C@@]12CCC=C[C@H]1[C@H](c1ccccc1Br)N(Cc1ccccc1)C2=O,?,i,i,-2%,35µM*
Cc1cc(C2=NNC(=NC3CC3)SC2)c(C)n1-c1ccccc1,?,i,i,-1%,-3%
COc1ccc2c(c1)c1c(c(=O)n(-c3cccc(Cl)c3)c(=O)n1CC(=O)N1CCCC1)n2C,i,i,·,·,20%
O=C(CSc1nc(-c2ccco2)nc2cc(=O)[nH]n12)Nc1ccc(F)cc1,i,i,·,·,6%
Cc1ccc(Cc2c(-c3ccc(Br)cc3)nc3ccc(Cl)cn23)cc1,i,i,i,0%,26%
COc1ccc(CCNC(=O)Cn2nnc(-c3cccc(C(F)(F)F)c3)n2)cc1OC,i,i,·,·,0%
Cc1ccc(Sc2ccc(NC(=O)CCl)cc2)cc1C,i,i,i,-35%,?
COc1ccccc1N1CCN(C(=O)CCNS(=O)(=O)c2ccc(Br)s2)CC1,i,i,i,?,22µM*
COc1ccc([C@H]2Cc3cccc(O)c3C(=O)O2)cc1O,i,i,i,8%,11µM*
Cc1nc(Nc2ccccc2)sc1C(=O)Nc1ccccc1,i,i,i,-1%,10µM*
CCCNC(=O)c1cc2c(c(-c3cccc(-c4ccccc4F)c3)n1)[C@@H](CCO)N(C(=O)CC1CC1)C2,?,i,i,0%,14µM*
SMILES,FUS suppressor,Abeta rescue,Akt phos inh,aSyn rescue,TDP43 rescue
NC(=O)COC(=O)c1c2c(nc3ccccc13)CCCC2,i,i,i,0%,5%
CCCCN(C)C(=O)c1sc(=O)n(Cc2ccc(Cl)c(Cl)c2)c1C,i,i,i,?,25µM*
Cc1ccc(O)c(Sc2cc(C)ccc2O)c1,i,?,i,?,22µM*
CCN(CCO)c1ncnc2c1sc1nc(CC(C)C)c3c(c12)CC(C)(C)OC3,?,i,i,2%,18µM*
Cc1ccc(C2C(=O)N(C3CCCCCC3)CC(=O)N2CCC2=CCCCC2)cc1 (configuration not stated),i,i,·,·,-8%
O=c1c2c3c(sc2nc2n1CCCS2)CCCC3,i,i,i,0%,18µM*
CN(C)c1ccc(/C=C/c2cc(/C=C/c3ccc(N(C)C)cc3)c3ccccc3n2)cc1,·,·,·,-69%,·
Fc1ccccc1-n1cc(-c2ccccc2)[nH]c1=S,i,?,i,3%,13µM*
Cc1cc(C=O)c(C)c2c1[nH]c1ccccc12,·,i,i,-4%,22%
O=C(CSc1nc2ccccc2n1Cc1cccc(F)c1)NCc1ccccc1,i,i,·,·,22µM*
Cc1nnc(N2C(=O)c3cccc4c([N+](=O)[O-])ccc(c34)C2=O)s1,i,i,i,-2%,13µM*
O=C(C1CC1)n1cc(C(=S)N2CCOCC2)c2ccccc21,i,i,i,-14%,4%
CC(C)(C)c1ccc(C(=O)NNC(=S)NC(=O)c2cccnc2)cc1,?,i,i,11µM*,?
c1ccc(CSc2ncccn2)cc1,i,i,·,-4%,-12%
Fc1cccc(CSc2ccc3nnc(-c4cccnc4)n3n2)c1,i,?,i,9%,16µM*
CC1(c2cc([N+](=O)[O-])cc([N+](=O)[O-])c2)CC(C)(C)N(C(=O)c2ccccc2)c2ccccc21 (configuration not stated),i,i,i,-15%,25µM*
Cc1cccc(Cn2c(CNS(=O)(=O)c3ccc(C(C)C)cc3)nc3cccnc32)c1,i,i,·,·,8%
Cc1cccc(C)c1NC(=S)N(Cc1ccccc1)Cc1cccs1,i,i,i,23%,35µM*
COc1cccc(NC(=O)c2csc3c2CCCC3)c1,i,i,i,-7%,18µM*
COc1ccc(Nc2nc3cc(-c4sccc4C)sc3c(=O)n2C)cc1OC,?,i,i,10%,35µM*
CCc1ccccc1Nc1nc2ccccc2c2nncn12,i,i,·,·,18µM*
COc1ccc(Cc2nn3c(-c4ccccc4OC)nnc3s2)cc1,i,i,i,-4%,?
Cc1ccc(C)c(NC(=O)c2nnn(CC(=O)Nc3cccc(C)c3C)c2N)c1,i,i,·,·,23%
O=C(OCc1nc2scc(-c3ccccc3)c2c(=O)[nH]1)c1ccco1,i,?,i,5%,35µM*
COCCN1Cc2cccc(C(=O)Nc3ccc(C)c(F)c3)c2C1=O,i,i,·,·,13µM*
Cc1nn(C(=O)c2ccccc2)c(C)c1Sc1ccc(Cl)cc1,?,i,·,·,35µM*
O=[N+]([O-])c1cc(Cl)c2cccnc2c1O,i,i,i,?,?
COc1ccc([C@H]2CC(=O)C=C(c3ccc(Cl)c(C(F)(F)F)c3)C2)cc1OC,?,i,i,0%,16µM*
